# Measurements from PubChem BioAssay (NCI).
# “And” between values parts separate entries of the source, which are not always exact repeats. Identical values can stand only once. This is part of a sample that, as a whole, favours compounds with a hit. Of some 83,000 tested, about 20% had one in any assay.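 How to read the values: 0–100, growth inhibition (40 = 60% inhibited); 0, no net growth; -100 to 0, cell death (-40 = 40% of starting cells died; -100 = all dead).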 The source made the active and inactive calls.
# Test system: MDA-MB-435 melanoma
# Test: NCI-60 one-dose screen, 48 h (100 = growth as untreated, 0 = no growth, -100 = all killed)
# Conditions: 10 µM
# Method: Growth inhibition of the MDA-MB-435 human Melanoma tumor cell line is measured as a screen for anti-cancer activity. Cells are grown in 96 well plates and exposed to the test compound for 48 hours. Compounds are tested at a single concentration, which is 10^-5 M for most compounds. The reported endpoint is percent growth (GI% or GIPRCNT), where numbers from 0 - 100% represent growth inhibition, and numbers from -100% - 0 represent cell death. For example, a value of 40 represents 60% growth inhibition. A value of 0 means no net growth occurred over the course of the experiment. A value of -40 indicates 40% of cells at the beginning of the experiment died by the end of the experiment. A value of -100 means all cells are dead at the end of the experiment.
# NCI-60 Human Tumor Cell Lines Screen was performed using the standard one-dose NCI protocol, which is described in more detail at https://dtp.cancer.gov/discovery_development/nci-60/default.htm.
# Compounds with GIPRCNT values below 10 were considered active. Activity score was based on GIPRCNT using the following formula: […]
# Score is 0 for GIPRCNT values of 100 or above, 50 for GIPRCNT values of 0, and 100 for GIPRCNT values of -100.
row,SMILES,growth
1,COc1ccc(Cl)cc1C(=O)NCCc1ccc(S(=O)(=O)NC(=O)NC2CCCCC2)cc1,103% (inactive) and 107% (inactive)

# Same assay, conditions: 10 µM unless noted
row,SMILES,growth
1,CCN(CC)CCCC(C)N(Cc1ccccc1)CC(O)c1ccc(Cl)cc1 (stereo not given),116% (inactive) and 107% (inactive)
2,COc1cc(-c2nccc3cc4c(cc23)OCO4)cc(OC)c1OC,-14.5% (active) and -22.9% (active)
3,O=C(Nc1cccc(Cl)c1)c1cc2ccccc2cc1O,28.8% (inactive) and 13.9% (inactive)
4,CCOC(=O)Nc1nc2ccccc2[nH]1,96.1% (inactive) and -30% (active)
5,O=C=NC(c1ccccc1)(c1ccccc1)c1ccccc1,108% (inactive)
6,O=[N+]([O-])c1ccc(Oc2ccccc2)cc1,101% (inactive) and 131% (inactive)
7,CC(=O)NC(Cc1ccccc1)C(=O)Oc1ccc2ccccc2c1 (stereo not given),119% (inactive) and 107% (inactive)
8,CC(C)Oc1ccc2cc(-c3nn(CC4CCNCC4)c4ncnc(N)c34)ccc2c1,92.1% (inactive) and -86.6% (active)
9,CCCCCCCCCCCCCCCc1cc(O)ccc1N,99.4% (inactive) and 87.2% (inactive)
10,Cc1cc(-c2ccc(NS(=O)(=O)c3ccccc3)c(C)c2)ccc1NS(=O)(=O)c1ccccc1,92.5% (inactive) and 102% (inactive)
11,O=C(/C=C\c1ccnc2ccccc12)c1ccc([N+](=O)[O-])cc1,93.2% (inactive) and 46.5% (inactive)
12,Nc1ncnc2c1ncn2C1CC(O)C(CO)O1 (stereo not given),105% (inactive) and 107% (inactive)
13,O=C1C2=C(C(=O)c3ccccc31)C(O)(S(=O)(=O)O)C(O)(S(=O)(=O)O)C1N=CC=CC21 (stereo not given),44.1% (inactive) and 39% (inactive)
14,CC1CCCc2sc3nc(NNC(=O)c4cnccn4)n(-c4ccccc4)c(=O)c3c21 (stereo not given),27.9% (inactive) and 21.5% (inactive)
15,CN1CCN(Cc2occc(=O)c2O)CCN(C)CCN(Cc2occc(=O)c2O)CC1,108% (inactive) and 47.3% (inactive)
16,Cc1ccc(S(=O)(=O)Nc2ccc3cc([N+](=O)[O-])ccc3c2[N+](=O)[O-])cc1,63.3% (inactive) and 91.7% (inactive)
17,Cc1ccc(-c2noc(CC(=O)c3ccc([N+](=O)[O-])cc3)n2)cc1,98.1% (inactive)
18,Nc1ccc2[nH]c(-c3ccccc3)cc(=O)c2c1,-21.2% (active)
19,O=[N+]([O-])c1ccccc1/C=N\Nc1ccccc1,88.8% (inactive) and 83.6% (inactive)

row,SMILES,growth
1,O=C(N/N=C/c1cccc2ccccc12)C1CC1,117% (inactive) and 97.8% (inactive)
2,CCOc1ccc2cc(-c3nn(CC4CCNCC4)c4ncnc(N)c34)ccc2c1,95.4% (inactive) and 14.9% (inactive)
3,S=C1SCN(Cc2ccccc2)CN1Cc1ccccc1,85.5% (inactive)
4,COc1cc(Nc2nc3ccccc3nc2NS(=O)(=O)c2ccc(NC(=O)c3ccc(C)c(OC)c3)cc2)cc(OC)c1,68.3% (inactive) and 3.11% (active)
5,Cc1cccc(/C=C\C(=O)c2ccccc2)c1,98.4% (inactive) and 88.5% (inactive)
6,CC(C)Cc1ccc(C(C)C(=O)NCc2ccc(Cn3c(=O)sn(CCCCl)c3=O)cc2)cc1 (stereo not given),101% (inactive) and -83.6% (active)
7,O=C(O)c1cc(C(=O)O)cc([N+](=O)[O-])c1,99% (inactive)
8,Oc1ccc(/C=C/c2ccccc2)cc1,76% (inactive) and 74.8% (inactive)
9,O=c1c2ccccc2nc2n1Cc1nc3ccccc3c(=O)n1C2,93.5% (inactive) and 101% (inactive)
10,CNC(=O)c1ccc(C)c(-n2c(C)cc(OCc3ccc(F)cc3F)c(Br)c2=O)c1,85.4% (inactive) and 99.4% (inactive)
11,COc1ccc(/C(C#N)=C/c2ccccn2)cc1,97% (inactive) and 106% (inactive)
12,NC(=S)N/N=C(\c1ccc(Br)cc1)C1CC1,92% (inactive) and 91.9% (inactive)
13,CCN(CC)C(=S)SSC(=S)N(CC)CC,83.3% (inactive) and 106% (inactive)
14,O=C(N/N=C/c1ccc2c(c1)OCO2)c1ccncc1,108% (inactive) and 112% (inactive)
15,O=C(O)CCCCc1ccc([N+](=O)[O-])cc1,111% (inactive) and 113% (inactive)
16,CCCCCCCCCCCCOc1ccccc1C=O,98.3% (inactive)
17,O=[N+]([O-])c1ccc2nc3c4ccccc4c4ccccc4c3nc2c1,95% (inactive)
18,O[C@H](c1cc(C(F)(F)F)nc2c(C(F)(F)F)cccc12)[C@@H]1CCCCN1,64.2% (inactive) and 69% (inactive)
19,Cc1cc(O)c(C(C)C)cc1S(=O)(=O)O (tested in a mixture with another compound),104% (inactive) and -12.6% (active) and 112% (inactive)

# Same assay, conditions: 100 µM
row,SMILES,growth
1,COc1ccc(Cl)cc1C(=O)NCCc1ccc(S(=O)(=O)NC(=O)NC2CCCCC2)cc1,69.5% (inactive)
